Assay outcomes deposited in PubChem by National Center for Advancing Translational Sciences (NCATS).
Sampled rows, rich in hits. Any-hit rate of the full collection: about 3.7%.
TGFb inhibitor – blocks TGF-b signaling; AID 588855; HepG2 CAGA-GFP TGF-b/SMAD3 reporter, GFP fluorescence, 18 h; TGF-beta stimulated, 500 pg/mL final; 410,000 tested, 1.2% active; Potency, µM (titrated, usually from 46.1 µM), without a hit: top-dose activity, negative = inhibition, hits mostly inhibitors; further: on the % scale 0 is the no-effect control and ±100 the full control effect; nearly all actives have a fitted effect of over 65% in size
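Using HEPG2 CAGA-GFP reporter cells at 1000 cells/well, we pinned test compounds, stimulated with recombinant TGF-beta (500 pg/mL final) and measured total well GFP after 18 h.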
ATXN2 expr inh – ATXN2 expression inhibition; Potency, µM (doses to about 57 µM), without a hit: at the top dose activity change, negative = inhibition, most hits filed as inhibitors; HEK-293 ATXN2-luciferase reporter, luminescence, 24 h; 360,000 tested, 0.72% active; further: on the % scale 0 is the no-effect control and ±100 the full control effect; nearly all actives have a fitted effect of over 55% in size
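qHTS (up to 57 uM final) was run with 24 h compound exposure of reporter cells at 37 °C. Each well was multiplexed: SteadyGlo luminescence measured ATXN2-luciferase expression after a fluorogenic Gly-Phe-AFC viability readout (25 uM final).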
HepG2 viability – counter-screen for TGF-b inhibitors: cytotoxicity in HepG2 cells. HepG2 CAGA-GFP viability, ATP luminescence, 18 h. Potency, µM (doses to about 46.1 µM), for inactives: at the top dose activity change, negative = cytotoxicity, hits mostly cytotoxic. 410,000 tested, 0.76% active. AID 588856
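HepG2 CAGA-GFP cells (1000/well, DMEM with 1% FBS) received compound, then TGF-beta at 500 pg/mL final, and were incubated 18 hours at 37 degrees C. Viability was read by CellTiter-Glo luminescence. Media-only wells were set as complete cell-killing and DMSO as no toxicity.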
GLP1R inv ag – acts as inverse agonist at human GLP-1 receptor; P43220; HEK293 GLP-1R CRE-luciferase, luminescence, 24 h; GLP-1R form is constitutively active; Potency, µM (doses to about 38.3 µM), inactives show at the top dose activity change, negative = inhibition, actives largely listed as inhibitors; 410,000 tested, 1.6% active; AID 624417; further: on the % scale 0 is the no-effect control and ±100 the full control effect; nearly all actives have a fitted effect of over 55% in size
Target sequence (P43220 whole entry, looked up): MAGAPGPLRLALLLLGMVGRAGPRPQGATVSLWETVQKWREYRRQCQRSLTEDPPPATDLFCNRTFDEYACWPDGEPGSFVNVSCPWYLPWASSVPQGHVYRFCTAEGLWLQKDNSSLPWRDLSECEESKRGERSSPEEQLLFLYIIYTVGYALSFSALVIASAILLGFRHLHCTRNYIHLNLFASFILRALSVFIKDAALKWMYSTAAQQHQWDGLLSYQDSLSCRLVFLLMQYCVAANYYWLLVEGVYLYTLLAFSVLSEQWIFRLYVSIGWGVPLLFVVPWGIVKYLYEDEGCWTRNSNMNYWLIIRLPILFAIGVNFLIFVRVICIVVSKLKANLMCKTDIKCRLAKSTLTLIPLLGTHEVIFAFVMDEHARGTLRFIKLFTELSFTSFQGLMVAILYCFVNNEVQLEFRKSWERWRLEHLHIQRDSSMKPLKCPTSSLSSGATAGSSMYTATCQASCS
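HEK293 cells stably co-expressing constitutively active GLP-1R and a cAMP-responsive luciferase reporter were seeded in DMEM with 10% Nu serum, given compounds after 12 h, and incubated 24 h at 37 deg C. Luminescence was then read.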
GLP-1R agonist – GLP-1 receptor (human) agonism. 380,000 tested, 0.007% active. Potency, µM (highest dose often 45.6 µM), for inactives: at the top dose activation, actives largely listed as activators. HEK293 GLP-1R CRE-luciferase, luminescence, 4-6 h; cells express a hypersensitive GLP-1R form. AID 624172. P43220; further: % of control where 0% means no effect
S2 tox – reduces viability in counter-screen for ATXN expression inhibitors; S2 cells (HEK-293 line with an ATXN2-luciferase reporter) viability, CellTiter-Fluor protease fluorescence, 24 h; AID 651635; Potency, µM (doses to about 56.7 µM), most hits filed as cytotoxic; 400,000 tested, 0.49% active; further: nearly all actives have a fitted effect of over 40% in size
Starred values were filed as active, the others as inactive; i = inactive; ? = inconclusive; . = not tested or not shown; ! = not confirmed by another sample. The call rests on the fitted dose curve; in most records, active means well fitted curve in the direction sought with a large enough effect; inconclusive means small, poorly fitted or top-dose-only effect, or another doubt; inactive means no such curve, though single readings can be large; an effect the other way counts as inactive or inconclusive. Potency means the concentration at half of the fitted maximal effect.

SMILES	TGFb inhibitor	ATXN2 expr inh	HepG2 viability	GLP1R inv ag	GLP-1R agonist	S2 tox
O=C(O)c1c(Cl)c(Cl)c(Cl)c(Cl)c1-c1c2cc(I)c(=O)c(I)c-2oc2c(I)c(O)c(I)cc12	.	?	.	.	-0.4%	.
O=C(NCCN1CCOCC1)c1cnn(-c2nccc(-c3ccccc3C(F)(F)F)n2)c1C1CC1	.	.	.	.	.	i
O=S1(=O)N[C@H](Cc2ccccc2)COc2cccc(N3CCN(Cc4ccccc4F)CC3)c21	.	?	.	?	0.3%	17.8µM*
CCC/C=C/c1ccc(CN2C(CC(C)C)C(=O)N(Cc3cn(CCC4OCCO4)nn3)CCS2(=O)=O)cc1 (stereo not given)	?	?	-81.4%	?	-2.7%	.
CCN(CC)CCn1c2c(c(SCC(=O)Nc3cccc(C(F)(F)F)c3)nc1=O)CCC2	-7.2%	.	-9.5%	7.8%	.	.
COC(=O)c1cc(O)cc(OC)c1Oc1cc(C)cc(O)c1C(=O)O	-25.8%	?	-27.4%	8.91µM*	-9.3%	i
Cc1ccc(Sc2nnc(Cc3ccccc3)c3ccccc23)cc1	14.1µM*	?	17.8µM*	0.0%	0.9%	i
O=C(CN1C(=O)NC2(CCc3ccccc32)C1=O)Nc1cccc(Cl)c1 (stereo not given)	13.0%	-22.8%	-22.9%	11.2µM*	-0.3%	?
CCOC(=O)C[C@H]1c2cc(F)ccc2S(=O)(=O)N1Cc1cc(OC)c(OC)c(OC)c1	?	.	-14.8%	.	.	.
COc1ccc(-c2cn[nH]c2-c2ccc(OCc3ccccc3)cc2O)cc1	?	0.0%	-142.1%	3.55µM*	1.9%	i
CCN1CCN(Cc2ccc(NC(=O)c3ccc(C)c(NC(=O)c4ccno4)c3)cc2C(F)(F)F)CC1	-0.3%	-28.7%	-50.8%	?	-0.6%	i
COc1ccc(NC(=O)CSc2nc3ccccc3nc2N2CCOCC2)c(OC)c1	-14.3%	-21.4%	-19.6%	?	29.7%	4.47µM*!
Oc1cccc(C(Nc2ccccn2)c2ccc3cccnc3c2O)c1Cl (stereo not given)	?	8.91µM*	-48.9%	?	.	?
CC(=O)OCC(=O)[C@@]1(O)CC[C@H]2[C@@H]3CCC4=CC(=O)C=C[C@]4(C)[C@@H]3[C@@H](O)C[C@@]21C	.	-3.1%	.	.	.	.
CCOc1ccc(C2c3[nH]c4ccccc4c3CCN2C(=O)CCC2CCCC2)cc1 (stereo not given)	-10.9%	.	-21.6%	1.26µM*	.	.
CCOC(=O)c1c(Nc2ccc(C)cc2)nnc(-c2ccccc2)c1-c1ccccc1	?	0.0%	-16.8%	11.2µM*	-2.8%	i
COc1ccc(OC)c(NC(=O)c2cnc(Nc3ccc(C)c(Cl)c3)c3ccccc23)c1	-19.3%	5.5%	1.2%	-16.3%	3.3%	.
Cc1ccc(S(=O)(=O)Nc2ccccc2CNc2ncc(Br)cc2Br)cc1	?	-19.0%	7.7%	10µM*	-2.3%	i
CCCCC(CC)Cn1c(N)c(C#N)c2nc3ccccc3nc21 (stereo not given)	?	-17.5%	14.1µM*	-12.4%	-0.6%	i
S=C1SCN(Cc2cccs2)CN1Cc1cccs1	12.6µM*	.	-84.9%	?	9.7%	?
COc1cc(Nc2ncc3c(n2)CCN(Cc2ccc(OC(C)C)c(OC)c2)C3)cc(OC)c1	5.5%	-16.6%	-4.2%	-0.8%	.	i
Cc1ccc2[nH]c(=O)c(CN(CCCO)Cc3nnnn3Cc3ccccc3)cc2c1	-13.6%	.	-21.6%	.	.	.
CNC(=O)c1ccc(-c2cnc3ncc(Cc4ccc5ncccc5c4)n3n2)cc1F	.	19.6%	.	.	.	.
Oc1ccccc1C1C=C(c2ccc3c(c2)OCO3)NC(c2ccc(Br)cc2)N1 (stereo not given)	-10.5%	.	-21.8%	.	.	.
O=C(NC1CCCN(Cc2ccc(Cl)cc2)C1)c1ccnc(Cl)c1 (stereo not given)	-9.5%	-12.9%	-16.0%	?	19.9%	i
SMILES	TGFb inhibitor	ATXN2 expr inh	HepG2 viability	GLP1R inv ag	GLP-1R agonist	S2 tox
O=C(CCl)N(c1ccccc1)C1CCS(=O)(=O)C1 (stereo not given)	?	?	12.6µM*	?	-29.4%	.
CCN(CC)CCN1CCN(c2cncc(-c3ccc4ccccc4c3)n2)CC1	?	-22.7%	12.6µM*	?	18.3%	?
COc1ccccc1C(=O)N[C@@H]1c2ccccc2C2(CCN(C(=O)c3ccnn3C)CC2)[C@H]1OC	.	.	.	.	.	i
CCCCC[C@H](O)/C=C/[C@@H]1[C@@H](C/C=C\CCCC(=O)OC)[C@@H](O)C[C@H]1O	-1.9%	-1.6%	-9.4%	20.2%	7.5%	i
Cc1ccc(C2CC(c3cccs3)=NN2C(=O)CSC2=NCCS2)cc1 (stereo not given)	?	-6.6%	-31.7%	4.47µM*	-1.8%	?
COc1ccc(-c2cc(=O)c3c(O)cc(O[C@@H]4O[C@H](CO[C@@H]5O[C@@H](C)[C@H](O)[C@@H](O)[C@@H]5O)[C@@H](O)[C@H](O)[C@@H]4O)cc3o2)cc1O	.	5.1%	.	.	.	.
CC(=O)Nc1cccc(C(=O)/C=C/c2ccc(F)cc2)c1	?	?	12.6µM*	?	-4.2%	?
CCCCc1cc(=O)oc2cc(C)c3c(C)coc3c12	4.2%	2.5%	-3.7%	7.3%	.	i
CCN(Cc1ccccc1)C(=O)Cn1c(=O)n(-c2ccc(F)c(Cl)c2)c(=O)c2sc3ccccc3c21	0.7%	2.8%	5.9%	5.2%	-0.3%	i
CCOc1ccc(NC(=O)CN(C)C(=O)CCNC(=O)c2ccc(Br)cc2)cc1OCC	-9.0%	9.9%	-4.8%	13.6%	-0.3%	i
COc1ccc(C)cc1NC(C)C(=O)c1c[nH]c2ccccc12 (stereo not given)	-0.1%	.	-10.0%	.	.	.
Cc1cc(C)cc(OCCSc2nc3ccc(NC(=O)c4cccs4)cc3s2)c1	-32.9%	-13.2%	-17.6%	10µM*	.	i
CCCCCc1ccc(-c2cn(Cc3ccc4c(c3)C(=O)c3ccccc3C4=O)nn2)cc1	0.1%	.	15.0%	.	.	.
CN1C(=O)CC(CC(=O)N2CCCCC2CCO)(c2cccc(F)c2)C1=O (stereo not given)	.	.	.	.	.	i
O=C1OC(Nc2nc(-c3ccc(F)cc3)cs2)c2ccccc21 (stereo not given)	11.2µM*	-37.6%	-39.6%	?	9.5%	?
Cc1cc(C(=O)N/N=C/c2ccc([N+](=O)[O-])o2)c(C)o1	17.8µM*	.	11.2µM*	7.7%	-0.6%	?
